# Screening results: PubChem BioAssay, several laboratories
# TWEAK Fn14 block: blocks TWEAK-Fn14 interaction in a reporter cell assay; TWEAK-stimulated Fn14 reporter cells, luciferase luminescence, 8 h; inhibition, % at 10 µM; hit rate 2% among 360,000; AID 1159606; in the data active means inhibition above about 50%
# TROY NFkB inh: TROY signaling inhibition; Q293 LMP1-TROYcd NF-kB luciferase reporter, 4 h; inhibition, % at 10 µM; hit rate 0.98% among 360,000;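 active means compounds whose plate-normalised and pattern-corrected inhibition of the luciferase reporter signal at the single screening dose is 50% or more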
# Peg3 prom inh: reduces Peg3 promoter-driven luciferase expression in HeLa; hit rate 1.7% among 360,000; AID 588405; HeLa PEG-Prom luciferase reporter, luminescence, overnight; inhibition, % at 20 µM;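 active means inhibition of at least 50% at 20 µM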
# LMP1 NFkB inh: inhibitors of Epstein-Barr LMP1-induced NF-kappaB reporter | LMP1-induced NF-kappaB luciferase reporter cells, luminescence | inhibition, % at 12.5 µM | hit rate 0.69% among 350,000 | AID 504558; in the data active means inhibition above about 41%; inconclusive means no clear call, values can overlap the other calls;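 further: 0% = neutral control wells and 100% = reference inhibitor control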
# TRPM1 prom inh: MITF TRPM1 promoter inhibition in SK-MEL-5 cells | SK-MEL-5 TRPM1 promoter luciferase, 24 h | inhibition, % at 12.5 µM | hit rate 0.83% among 330,000 | AID 488899;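 active means mean inhibition across replicates of 60% or more, whatever share of single replicates reaches that level; inconclusive means some that reach 60%, reason not given; inactive means mean inhibition across replicates below 60%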
# Shn3 3UTR inh: reduces Shn3 3'UTR luciferase signal in osteoblasts; hit rate 0.52% among 360,000; inhibition, % at 12.5 µM; Clone20 osteoblast Shn3 3'UTR firefly luciferase, 24 h; AID 588674;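 active means mean inhibition of at least 75% with every replicate also reaching 75%; inconclusive means mean inhibition at least 75% but some replicate below; inactive means mean inhibition below 75%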;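 further: 0% = median of neutral control wells and 100% = pilot-screen positive control compound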
# The depositor's hits bear a star; ? = inconclusive; . = no result given. In the library only some 4.1% were active in any assay of this set; here they are far more common.
SMILES,TWEAK Fn14 block,TROY NFkB inh,Peg3 prom inh,LMP1 NFkB inh,TRPM1 prom inh,Shn3 3UTR inh
CCc1ccc(C2c3[nH]c4ccccc4c3CCN2C(=O)CN2CCN(CC)CC2)cc1 (configuration not stated),-6,8,84*,-16,43,-11
C(=N\Nc1nc2ccccc2[nH]1)/c1cccc2cccnc12,26,-3,-84,71*,14,78
COc1ccc2c(c1)OC(=O)CC2c1cc(OC)c(OC)c(OC)c1 (configuration not stated),15,7,10,89*,6,-13
COc1cc(N(C)C)ccc1C=c1c2ccccc2n2c1cc(-c1ccccc1)[n+]2C,88*,58*,100*,2,110*,95*
O=C(Nc1nc2ccccc2[nH]1)c1ccc(OC(F)F)cc1,-1,5,-116,-2,1,11
COC(=O)C1=C(C)N(Cc2ccccc2)C(=NCc2cccc(Cl)c2)N[C@H]1c1cccc(F)c1,-20,7,104*,9,95*,0
CC(CCc1ccccc1)NC(=O)COC(=O)c1ccc([N+](=O)[O-])cc1 (configuration not stated),21,-19,-7,-4,-1,5
CCOC(=O)c1c(C)[nH]c(C)c1S(=O)(=O)N(C)CC(=O)NCc1ccc(F)cc1,-2,4,-9,-5,10,7
CCNc1ncnc2c1cnn2C1CCCCO1 (configuration not stated),6,-18,-14,3,-3,-22
CCN(Cc1ccccc1)S(=O)(=O)c1ccc(C(=O)N2CCN(c3nc4ccccc4s3)CC2)cc1,93*,46,-3,39,38,75
COc1ccc(-c2c(-c3cc(OC)cc(OC)c3)n(C)c3ccc(-c4cnc(N)nc4)cc23)cc1,-90,-5,7,9,-19,4
O=C1CCCC/C1=C/Nc1cccc(C(F)(F)F)c1,-11,-11,-52,-1,2,-23
O=C(N/N=C/c1cc(Cl)cc(Cl)c1O)c1ccncc1,-22,13,43,-4,64*,42
O=C(OC[C@@H]1CCCN2CCCC[C@H]12)c1cc2ccccc2oc1=O,-13,9,-5,-1,1,-6
c1coc(-c2cc3nc(NCc4ccc5c(c4)OCO5)ccn3n2)c1,4,-20,-229,.,.,-28
CN1C2CCC1/C(=C\c1ccccc1)C(=O)/C2=C\c1ccccc1,56*,-7,73*,-63,35,52
COc1ccccc1-n1cc2c([N+](=O)[O-])cc([N+](=O)[O-])cc2n1,51*,-32,-43,2,5,-7
COc1cccc(CNC(=O)[C@@H]2CCCN2C(=O)[C@@H]2CCCN2C(=O)OC(C)(C)C)c1,6,4,.,.,.,.
CC(C)(CNC(=O)CC1C(=O)NCCN1Cc1cccc(F)c1F)N1CCOCC1 (configuration not stated),11,-3,11,0,4,6
COCCn1c(C)cc(C(=O)COc2nc3ccccc3nc2C)c1C,19,-16,7,11,16,68
Nn1cnnc1SCC(=O)Nc1ccc(C2CCCCC2)cc1,-31,-65,-194,-1,-25,-24
COc1ccc(CC(N)c2csc(NC(=O)Nc3ccccc3C(C)C)n2)cc1 (configuration not stated),-24,-16,100*,.,.,9
N#C/C(=C/c1ccc(Sc2nc3ccccc3[nH]2)o1)c1cccc(F)c1,10,55*,36,11,20,30
O=C(c1ccco1)N1CCN(c2ncnc3c(-c4ccc(Cl)cc4)nsc23)CC1,61*,63*,-32,10,15,0
O=c1c(Sc2ccccc2)c(C(F)(F)F)[nH]n1-c1ccccc1,7,53*,34,-3,-1,-7
SMILES,TWEAK Fn14 block,TROY NFkB inh,Peg3 prom inh,LMP1 NFkB inh,TRPM1 prom inh,Shn3 3UTR inh
FC(F)(F)c1ccc(-c2csc(-c3ccno3)n2)cc1,-17,-39,-71,-22,-13,-23
COc1ccccc1/C=C1\SC(=S)N(CCC(=O)NCCc2ccc(O)cc2)C1=O,-2,5,40,4,-1,1
CCCCOC(=O)c1ccc(NC(=S)N2CCN(c3ncc4c(=O)c(C(=O)O)cn(CC)c4n3)CC2)cc1,63*,27,-6,-3,43,-7
COc1ccc(F)cc1-c1cc(NC=O)c2ncc(-c3cc(OC)c(OC)c(OC)c3)n2c1,74*,47,46,.,.,17
CCN1CCN(c2ccc(S(=O)(=O)N3CCCCC3)cc2NC(=O)c2ccc([N+](=O)[O-])o2)CC1,0,4,24,-20,95*,-51
Cc1cc(C(=O)NNC(=O)C(C)NS(=O)(=O)c2ccccc2F)c(C)o1 (configuration not stated),5,-1,1,-3,6,-6
O=C(CSc1ccc(Cl)cc1)NC1CCCc2ccccc21 (configuration not stated),-5,74*,31,3,-3,-18
CCN1CCN(Cc2ccc(NC(=O)c3cc(NC(=O)C4=NN(c5ccccc5)C(=O)C4)cc(OC)c3)cc2C(F)(F)F)CC1,-17,-23,-27,-4,6,-5
Cc1ccc(N(C)S(=O)(=O)c2cc(-c3cnc(C4CC4)o3)ccc2C)cc1,78*,56*,36,-7,-3,37
CCn1c(SCC(=O)Nc2nc(-c3ccccc3)cs2)nnc1-c1ccccc1,54*,43,4,9,-2,1
Cc1ccccc1Cn1c(=O)c2c(nc3n2CCN3Cc2ccco2)n(C)c1=O,1,18,5,-2,-3,23
CC(=O)Nc1cccc(C(=O)/C=C/c2ccc(F)cc2)c1,72*,-19,107*,0,-7,-2
COc1ccc(-n2ncc3c(NCCN4CCOCC4)ncnc32)cc1,59*,53*,-159,-13,-33,-3
NNC(=S)NC1CC2CC1C1C=CCC21 (configuration not stated),77*,70*,10,-1,4,4
CN1CCN(C(=O)C2CCCN(S(=O)(=O)c3ccc(Cl)cc3)C2)CC1 (configuration not stated),-3,-40,-11,-2,-9,4
Cc1cccc(N2NC(=O)/C(=C/c3ccc(-c4ccc(Cl)c(C(=O)O)c4)o3)C2=O)c1,6,12,2,2,9,-15
CCc1ccc(-c2cn3c(n2)SCC3)cc1,-11,-17,-287,-32,-67,-79
O=C(CCl)N1CCN(S(=O)(=O)c2ccc3c(c2)CCC3)CC1,11,9,50*,-6,66*,-4
COc1ccc(OCc2cccc(C(=O)Nn3cc([N+](=O)[O-])cn3)c2)cc1,-8,-26,-135,83*,60,-26
O=c1c(Cc2ccc(Cl)cc2Cl)c(O)ccn1Cc1ccc(Cl)cc1,-3,51*,10,-3,-5,-4
COc1ccc(OC2C(=O)N(Cc3ccc4c(c3)OCO4)C2c2cccs2)cc1 (configuration not stated),61*,37,17,19,5,40
